Screening results (PubChem BioAssay)
A selection follows.
aSyn UTR act – Activators via SNCA 5'UTR binding, MLPCN. alpha-synuclein 5'UTR reporter, activators screen. activity score, % (tested at 7.5 µM), hits read low. actives 7.1% (n = 300,000). AID 1814; in the data active means activity score below about -60%
Each line names hits and unclear results; the compound was inactive in the other large screens.

Cc1nc2ccccc2c(=O)n1NCc1cc(Br)cs1	aSyn UTR act -81
CC1(C)CC(NC(=O)c2cc(COc3cccc(C(F)(F)F)c3)on2)CCO1 (stereo not drawn)	aSyn UTR act -93
CC(C)(C)c1csc(NC(=O)c2ccccc2O)n1	aSyn UTR act -141.4
O=C(/C=C/c1ccco1)Nc1ccc(C(=O)N2CCOCC2)cc1	aSyn UTR act -75
O=C(CNC(=O)c1ccc(Cl)cc1)c1ccccc1	aSyn UTR act -100
O=C(CCCc1ccccc1)c1ccccc1	aSyn UTR act -105
CCC1CCCCN1C(=O)CSc1nnc(-c2cccs2)o1 (stereo not drawn)	aSyn UTR act -73.8
Cn1c(=O)oc2cc(NC(=O)CCl)ccc21	aSyn UTR act -107
CCc1ccc(C(=O)CN2CCSC2=N)cc1	aSyn UTR act -109
Oc1c(Cl)cc(Cl)cc1C=Nc1cc(C(F)(F)F)ccc1N1CCc2ccccc2C1	aSyn UTR act -98.4
CC(=O)Nc1ccc2nc(-c3ccccn3)[nH]c2c1	aSyn UTR act -158
CC1=NN(c2ccc(C)c(C)c2)C(=O)/C1=C\C=C\c1ccc([N+](=O)[O-])o1	none
COc1cc(C(=O)Oc2ccccc2/C=N/NC(=O)c2ccc(C)c(Cl)c2)cc(OC)c1OC	none
CC(=O)Cc1nsc(Nc2ccc3c(c2)OCCO3)n1	aSyn UTR act -125
O=C1c2cccc3cccc(c23)C(=O)N1CCc1ccccc1	aSyn UTR act -246
Cc1ccc(C(=O)O/N=C(\N)c2ccc(Br)cc2)cc1	aSyn UTR act -215
CN(C)c1ccc(N/C=C/C(=O)c2ccco2)cc1	aSyn UTR act -105
Cc1ccccc1Cn1c(O)c(N=NC(=S)Nc2ccccc2F)c2ccccc21	none
COc1cc2c(cc1NC(=O)C(C)Sc1ccc(C)cc1)oc1ccccc12 (stereo not drawn)	aSyn UTR act -109
Nc1ccc2oc(-c3cccs3)nc2c1	aSyn UTR act -89
Cc1ccc(OCCNC(=O)c2ccc(C)cc2)cc1	aSyn UTR act -148
Clc1ccc(OCCSc2ncccn2)c(Br)c1	aSyn UTR act -114
COC(=O)c1ccc(NC(=O)c2nc(S(=O)(=O)Cc3cccc(C)c3)ncc2Cl)cc1	none
COc1ccccc1C1C=C(c2ccc(C)cc2)Nc2nnnn21 (stereo not drawn)	aSyn UTR act -127.7
O=C(c1ccco1)N1CCCC(Nc2ccc3c(c2)OCCO3)C1 (stereo not drawn)	aSyn UTR act -79
O=C(NCc1ccc(F)cc1)c1c2c(nc3ccccc13)CCC2	aSyn UTR act -71
CCn1cnc2cc(NCc3ccccc3Cl)ccc21	aSyn UTR act -87
OCCNc1c2ccccc2nc2ccccc12	aSyn UTR act -167.1
Cc1ccc2nc3ccc(N4CCCCCCC4)nn3c(=O)c2c1	aSyn UTR act -150
COc1ccccc1C1CC(=O)Nc2cc(C)c(C)cc21 (stereo not drawn)	none
CC(C)C(NC(=O)C1CCCCC1)C(=O)Nc1ccc2c(c1)OCCO2 (stereo not drawn)	aSyn UTR act -66
CCOC(=O)c1c2c(n(C)c1COC)C(=O)C(=O)c1ccc(Br)cc1-2	none
CCCc1nc2oc3c(NCc4ccccn4)ncnc3c2c2c1COC(C)(C)C2	none
Cc1ccc2nc(NC(=O)c3ccc(Cl)s3)sc2c1	aSyn UTR act -133
Cc1cc(C)nc(SCc2csc(-c3ccccc3)n2)n1	aSyn UTR act -91
Cc1ccc(/C(N)=N/OC(=O)CCCc2ccccc2)cc1	aSyn UTR act -68.0
COC(=O)c1sc(NC(=S)NC(=O)c2ccccc2)nc1C	aSyn UTR act -198.2
Cc1cccc(NC(=O)c2cccc(OC(=S)N3CCOCC3)c2)c1C	aSyn UTR act -65.5
O=C(c1ccco1)N1CCN(c2ccc(F)cc2)CC1	aSyn UTR act -79
O=[N+]([O-])c1ccc(Sc2cccc[n+]2[O-])c2nonc12	none
O=C(NNC(=O)c1ccc(-c2ccccc2)cc1)c1ccccc1	aSyn UTR act -64
Cc1ccc(-c2nc(-c3ccncc3)no2)cc1Cl	aSyn UTR act -99
CSc1ccccc1NC(=O)c1cc2ncc(Br)cn2n1	aSyn UTR act -181.7
CCN(CC)c1ccc(/C=N/NC(=O)c2cnccn2)cc1	aSyn UTR act -85
N#C/C(=C\c1ccc(N2CCOCC2)o1)C(=O)Nc1ccc(O)cc1	aSyn UTR act -101
Cc1ccc(/C(C#N)=C\c2ccc(N3CCOCC3)o2)cc1	aSyn UTR act -312.5
Cc1c(Br)c(C(=O)N2CCc3ccccc32)nn1C	aSyn UTR act -127
Cc1ccc(NC(=O)OCc2cc(-c3ccccc3)on2)cc1	aSyn UTR act -92.8
CCn1c(O)c(/C=C2\C=NN=C2c2ccccc2)sc1=S	none
CN(C)C=Nc1ccc2nn(-c3ccccc3)nc2c1	aSyn UTR act -211.4
O=C(O)c1ccc(N/N=C/c2ccc(-c3cccc(Cl)c3)o2)cc1	aSyn UTR act -114
CCOC(=O)c1ccc(-c2ccc(/C=N/NC(=O)c3cncc(Br)c3)o2)cc1	aSyn UTR act -164
Cc1ccc(C2=NNC(C(O)C(O)C(O)C(O)CO)S2)cc1 (stereo not drawn)	aSyn UTR act -103
COc1cccc(NC(=O)c2ccc(NC(=O)C(C)C)cc2)c1	aSyn UTR act -115
C/C(=N/NS(=O)(=O)c1ccc(F)cc1)c1ccc(NC(=O)c2ccc(C)o2)cc1	aSyn UTR act -71.9
O/N=C/c1ccccc1OCc1ccc(Cl)cc1	aSyn UTR act -98
COc1ccc(NC(=O)NC2CCCCC2C)cc1 (stereo not drawn)	aSyn UTR act -81.0
O=C(Nc1ccc(-c2ccc(N3CCCCC3)nn2)cc1)c1ccco1	aSyn UTR act -131
Cc1cccc(/C(N)=N/OC(=O)c2cccs2)c1	aSyn UTR act -105.5
O=C(NCCc1ccccc1)c1ccccc1NS(=O)(=O)N1CCCC1	aSyn UTR act -88
CCOc1ccc2nc(NC(=O)C3=NNC(=O)CC3)sc2c1	aSyn UTR act -73
CC1=Nc2cc(C(=O)NCc3ccco3)ccc2Sc2ccc(C)cc21	none
C/C(=N\NC(=O)c1c(Cl)c(C)nn1C)c1cccc(NC(=O)COc2ccccc2)c1	aSyn UTR act -80
Cc1ccc2cc(CCNC(=O)c3cccs3)c(=O)[nH]c2c1C	aSyn UTR act -190.1
Cc1ccc(C(=O)N/N=C/c2c(O)ccc3ccccc23)cn1	none
CCC(C)NC(=O)c1cc2cc3ccc(OC)cc3nc2o1 (stereo not drawn)	aSyn UTR act -147
CC(=O)c1ccc(NS(=O)(=O)c2cccc(C)c2)cc1	aSyn UTR act -127
Cc1cc(C)cc(Oc2ncnc3c2ncn3Cc2c(Cl)cccc2Cl)c1	none
Cn1nc(-c2ccccn2)nc2c(=O)n(C)c(=O)nc1-2	none
COc1ccc(-c2csc(Nc3ccccn3)n2)cc1OC	aSyn UTR act -170
O=C(Nc1ccc(F)cc1)/C(Cl)=C/c1ccccc1	aSyn UTR act -258.0
COc1ccccc1NC(=O)c1sc(Cl)nc1C	aSyn UTR act -69
COc1ccc(C)cc1NC(=O)C1COc2ccccc2O1 (stereo not drawn)	aSyn UTR act -67.3
COc1ccc(Cc2[nH]n3c(=O)cc(C(C)C)nc3c2-c2ccccc2)cc1	none
O=C(/C(=C(\O)c1ccccc1)c1nc2ccccc2[nH]1)c1ccccc1	aSyn UTR act -107.8
O=S(=O)(Nc1cccc(-c2ccc(N3CCCCCC3)nn2)c1)c1cccc(F)c1	aSyn UTR act -107.9
N#Cc1c(N)nc(N)nc1Nc1ccc(Br)cc1	aSyn UTR act -64
CCN1CCN(C(=O)c2cc(COc3ccc(C(C)=O)cc3OC)on2)CC1	aSyn UTR act -146
CCCNC(=O)c1c(O)c2c([nH]c1=O)CCCC2	aSyn UTR act -77.0
